# Experimental data from article PMC5540273 (PLoS ONE, 2017).
# Where “and” joins values, the source holds several entries; their conditions need not be identical. Equal entries are not always repeated. Where two headings read alike, the source gives them in different places.
# Experiments:
# VPS34 = tested on: T1, VPS34; settings: concentration: 1 μM, replicates: in singlicate, n = 1
# T1 construct: gene PIK3C3
# VRK2 = settings: concentration: 1 μM, replicates: in singlicate, n = 1
# WEE1 = settings: concentration: 1 μM, replicates: in singlicate, n = 1
# WEE2 = settings: concentration: 1 μM, replicates: in singlicate; n = 1
# WNK1 = settings: concentration: 1 μM, replicates: in singlicate, n = 1
# WNK2 = settings: concentration: 1 μM, replicates: in singlicate, n = 1
# WNK3 = settings: concentration: 1 μM, replicates: in singlicate, n = 1
# WNK4 = settings: concentration: 1 μM, replicates: in singlicate, n = 1
# YANK1 = tested on: T2, YANK1; settings: concentration: 1 μM, replicates: in singlicate, n = 1
# T2 construct: gene STK32A
# YANK2 = tested on: T3, YANK2; settings: concentration: 1 μM, replicates: in singlicate, n = 1
# T3 construct: gene STK32B
# YANK3 = tested on: T4, YANK3; settings: concentration: 1 μM, replicates: in singlicate, n = 1
# T4 construct: gene STK32C
# YES = tested on: T5, YES; settings: concentration: 1 μM, replicates: in singlicate, n = 1
# T5 construct: gene YES1
# YSK1 = tested on: T6, YSK1; settings: concentration: 1 μM, replicates: in singlicate, n = 1
# T6 construct: gene STK25
# YSK4 = tested on: T7, YSK4; settings: concentration: 1 μM, replicates: in singlicate, n = 1
# T7 construct: gene MAP3K19
# ZAK = settings: concentration: 1 μM, replicates: in singlicate, n = 1
# ZAP70 = settings: concentration: 1 μM, replicates: in singlicate, n = 1
# p38-alpha = tested on: T8, p38-alpha; settings: concentration: 1 μM, replicates: in singlicate, n = 1
# T8 construct: gene MAPK14
# p38-beta = tested on: T9, p38-beta; settings: concentration: 1 μM, replicates: in singlicate, n = 1
# T9 construct: gene MAPK11
# p38-delta = settings: concentration: 1 μM, replicates: in singlicate, n = 1
# p38-gamma = tested on: T10, p38-gamma; settings: concentration: 1 μM, replicates: in singlicate, n = 1
# T10 construct: gene MAPK12
# 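Also: KINOMEscan kinase panel screen.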
structure (smiles),measurement,setting,value
NS(=O)(=O)c1cccc(-c2ccc3ncc(N4CCOCC4)nc3c2)c1 [GSK1535721],%Inh,VPS34,87%
same,%Inh,VRK2,8%
same,%Inh,WEE1,5%
same,%Inh,WEE2,8%
same,%Inh,WNK1,0%
same,%Inh,WNK2,0%
same,%Inh,WNK3,24%
same,%Inh,WNK4,16%
same,%Inh,YANK1,2%
same,%Inh,YANK2,3%
same,%Inh,YANK3,1%
same,%Inh,YES,7%
same,%Inh,YSK1,15%
same,%Inh,YSK4,89%
same,%Inh,ZAK,3%
same,%Inh,ZAP70,0%
same,%Inh,p38-alpha,9%
same,%Inh,p38-beta,0%
same,%Inh,p38-delta,21%
same,%Inh,p38-gamma,0%
Cc1cn2c(=O)cc(N3CCOCC3)nc2n1Cc1cccc(Cl)c1Cl [GSK2334006],%Inh,VPS34,96.7%
same,%Inh,VRK2,0%
same,%Inh,WEE1,20%
same,%Inh,WEE2,16%
same,%Inh,WNK1,0%
same,%Inh,WNK2,19%
same,%Inh,WNK3,27%
same,%Inh,WNK4,0%
same,%Inh,YANK1,23%
same,%Inh,YANK2,0%
same,%Inh,YANK3,34%
same,%Inh,YES,21%
same,%Inh,YSK1,0%
same,%Inh,YSK4,75%
same,%Inh,ZAK,6%
same,%Inh,ZAP70,6%
same,%Inh,p38-alpha,46%
same,%Inh,p38-beta,16%
same,%Inh,p38-delta,22%
same,%Inh,p38-gamma,0%
O=C(Nc1cccc(-c2nn3ncccc3c2-c2ccnc(Nc3cccc(C(F)(F)F)c3)n2)c1)c1c(F)cccc1F [GSK299495],%Inh,VPS34,0%
same,%Inh,VRK2,20%
same,%Inh,WEE1,2%
same,%Inh,WEE2,24%
same,%Inh,WNK1,15%
same,%Inh,WNK2,0%
same,%Inh,WNK3,44%
same,%Inh,WNK4,27%
same,%Inh,YANK1,0%
same,%Inh,YANK2,15%
same,%Inh,YANK3,10%
same,%Inh,YES,98.7%
same,%Inh,YSK1,0%
same,%Inh,YSK4,33%
same,%Inh,ZAK,87%
same,%Inh,ZAP70,51%
same,%Inh,p38-alpha,43%
same,%Inh,p38-beta,24%
same,%Inh,p38-delta,53%
same,%Inh,p38-gamma,13%
O=c1cc(N2CCOCC2)nc2n(Cc3cccc(Cl)c3Cl)c(C3CC3)nn12 [GSK2358994],%Inh,VPS34,100%
same,%Inh,VRK2,0%
same,%Inh,WEE1,0%
same,%Inh,WEE2,0%
same,%Inh,WNK1,0%
same,%Inh,WNK2,0%
same,%Inh,WNK3,0%
same,%Inh,WNK4,0%
same,%Inh,YANK1,0%
same,%Inh,YANK2,0%
same,%Inh,YANK3,0%
same,%Inh,YES,9%
same,%Inh,YSK1,0%
same,%Inh,YSK4,0%
same,%Inh,ZAK,12%
same,%Inh,ZAP70,10%
same,%Inh,p38-alpha,0%
same,%Inh,p38-beta,8%
same,%Inh,p38-delta,4%
same,%Inh,p38-gamma,23%
CCc1ccnc(/C=C/c2n[nH]c3cc(Sc4ccccc4C(=O)NC)ccc23)c1,%Inh,VPS34,6%
same,%Inh,VRK2,13%
same,%Inh,WEE1,0%
same,%Inh,WEE2,0%
same,%Inh,WNK1,0%
same,%Inh,WNK2,39%
same,%Inh,WNK3,0%
same,%Inh,WNK4,0%
same,%Inh,YANK1,0%
same,%Inh,YANK2,0%
same,%Inh,YANK3,0%
same,%Inh,YES,4%
same,%Inh,YSK1,0%
same,%Inh,YSK4,60%
same,%Inh,ZAK,37%
same,%Inh,ZAP70,20%
same,%Inh,p38-alpha,0%
same,%Inh,p38-beta,0%
same,%Inh,p38-delta,7%
same,%Inh,p38-gamma,7%
Fc1ccc(-c2nn3c(OCC(F)(F)F)cccc3c2-c2ccncc2)cc1 [GW514784],%Inh,VPS34,2%
same,%Inh,VRK2,33%
same,%Inh,WEE1,10%
same,%Inh,WEE2,0%
same,%Inh,WNK1,14%
same,%Inh,WNK2,0%
same,%Inh,WNK3,27%
same,%Inh,WNK4,38%
same,%Inh,YANK1,30%
same,%Inh,YANK2,24%
same,%Inh,YANK3,0%
same,%Inh,YES,11%
same,%Inh,YSK1,17%
same,%Inh,YSK4,0%
same,%Inh,ZAK,17%
same,%Inh,ZAP70,0%
same,%Inh,p38-alpha,99.9%
same,%Inh,p38-beta,40%
same,%Inh,p38-delta,22%
same,%Inh,p38-gamma,1%
COc1ccc(COc2cc(-n3cnc4ccccc43)sc2C(N)=O)cc1 [GSK1024304],%Inh,VPS34,40%
same,%Inh,VRK2,0%
same,%Inh,WEE1,0%
same,%Inh,WEE2,2%
same,%Inh,WNK1,0%
same,%Inh,WNK2,0%
same,%Inh,WNK3,12%
same,%Inh,WNK4,13%
same,%Inh,YANK1,6%
same,%Inh,YANK2,0%
same,%Inh,YANK3,0%
same,%Inh,YES,0%
same,%Inh,YSK1,0%
same,%Inh,YSK4,15%
same,%Inh,ZAK,14%
same,%Inh,ZAP70,0%
same,%Inh,p38-alpha,35%
same,%Inh,p38-beta,0%
same,%Inh,p38-delta,36%
same,%Inh,p38-gamma,0%
Cc1nnc(-c2ccc(C)c(-c3ccc(C(=O)Nc4ccc(NS(C)(=O)=O)cc4)cc3)c2)o1 [GW702865],%Inh,VPS34,0%
same,%Inh,VRK2,0%
same,%Inh,WEE1,17%
same,%Inh,WEE2,0%
same,%Inh,WNK1,0%
same,%Inh,WNK2,1%
same,%Inh,WNK3,35%
same,%Inh,WNK4,26%
same,%Inh,YANK1,6%
same,%Inh,YANK2,0%
same,%Inh,YANK3,17%
same,%Inh,YES,11%
same,%Inh,YSK1,0%
same,%Inh,YSK4,0%
same,%Inh,ZAK,0%
same,%Inh,ZAP70,15%
same,%Inh,p38-alpha,99.7%
same,%Inh,p38-beta,70%
same,%Inh,p38-delta,17%
same,%Inh,p38-gamma,0%
O=C(NOCC1CC1)c1ccc(F)c(F)c1Nc1ccc(I)cc1Cl,%Inh,VPS34,0%
same,%Inh,VRK2,0%
same,%Inh,WEE1,0%
same,%Inh,WEE2,0%
same,%Inh,WNK1,0%
same,%Inh,WNK2,0%
same,%Inh,WNK3,0%
same,%Inh,WNK4,0%
same,%Inh,YANK1,6%
same,%Inh,YANK2,0%
same,%Inh,YANK3,0%
same,%Inh,YES,0%
same,%Inh,YSK1,0%
same,%Inh,YSK4,0%
same,%Inh,ZAK,0%
same,%Inh,ZAP70,0%
same,%Inh,p38-alpha,0%
same,%Inh,p38-beta,19%
same,%Inh,p38-delta,0%
same,%Inh,p38-gamma,0%
CC(C)(CN)c1nc(-c2ccc(Cl)c(O)c2)c(-c2ccncc2)[nH]1.O=C(O)C(F)(F)F [SB-477794],%Inh,VPS34; 1 µM,0% and 48%
same,%Inh,VRK2; 1 µM,41% and 42%
same,%Inh,WEE1; 1 µM,8% and 7%
same,%Inh,WEE2,0%
same,%Inh,WNK1; 1 µM,16% and 0%
same,%Inh,WNK2; 1 µM,1% and 9%
same,%Inh,WNK3; 1 µM,52% and 39%
same,%Inh,WNK4; 1 µM,47% and 49%
same,%Inh,YANK1; 1 µM,95.3% and 93.8%
same,%Inh,YANK2; 1 µM,93.6% and 94%
same,%Inh,YANK3; 1 µM,86% and 83%
same,%Inh,YES; 1 µM,88% and 86%
same,%Inh,YSK1; 1 µM,6% and 96.1%
same,%Inh,YSK4; 1 µM,87% and 65%
same,%Inh,ZAK; 1 µM,100% and 59%
same,%Inh,ZAP70; 1 µM,58% and 0%
same,%Inh,p38-alpha; 1 µM,99.8% and 99.3%
same,%Inh,p38-beta; 1 µM,53% and 58%
same,%Inh,p38-delta; 1 µM,29% and 0%
same,%Inh,p38-gamma; 1 µM,19% and 63%
